Each structure is given as a SMILES string. Screen size: about 340,000 compounds; about 3,300 (0.97%) were called active. Roughly 9% stayed inconclusive and do not appear here. The call rests on the fitted dose curve; in most records, active means well fitted inhibition curve with a large enough effect; inconclusive means small, poorly fitted or top-dose-only effect, or effect the other way; inactive means flat fitted curve, though single readings scatter. The list shows a part of the results.
Potency means the concentration at half of the fitted maximal effect.

This assay in a line: qHTS Assay for Modulators of miRNAs and/or Inhibitors of miR-21. Further: nearly all actives have a fitted effect of over 55% in size. Particulars: HeLa miR-21-FLuc reporter, luciferase luminescence, 48 h; actives lower the signal. In outline: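 HeLa cells stably expressing CMV-driven firefly luciferase with a downstream miR-21 binding sequence, endogenously expressing miR-21, were treated with titrations (up to about 40uM final) for 48 hours at 37 degree Celsius. Luciferase luminescence was read after lysis.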
Background: Quantitative high-throughput screening tests each substance at several concentrations.
Turning to `CN(C)S(=O)(=O)Oc1cccc(C(=O)Nc2ccccc2Cl)c1`, the Potency is 8.26 µM (active). As to `O=C(Nc1ccccc1F)c1ccc(OCc2ccccc2)cc1`, the Potency is 5.21 µM (active). The result for `CCOC(=O)C(=O)N(Nc1ccc(C)cc1)c1ccc(C)cc1` reads 9.27 µM (active). For `CCOc1ccc2nc(C(=O)N3CCCC(C)C3)sc2c1` (stereo not drawn), the Potency is 3.29 µM (active). The result for `Cc1ccc(C2=N/C(=C/N3CCOCC3)C(=O)O2)cc1` reads 6.56 µM (active); that for `Cc1cc(/C=C(\C#N)C(=O)Nc2ccccc2)c(C)n1-c1cccnc1`, 1.65 µM (active). `CCCOc1ccccc1/C=C(\C#N)C(=O)Nc1cccnc1`: the Potency was 8.26 µM (active). As to `COC(=O)c1ccc(COc2ccccc2/C=C(\C#N)C(=O)Nc2ccc(C)cc2)cc1`, the Potency was 7.36 µM (active). Turning to `COc1ccc(N=Nc2c(C)[nH][nH]c2=O)cc1`, the Potency was 10.4 µM (active).

Take `COc1ccc(N=Nc2c(C)n[nH]c2C)cc1`: the Potency is 10.4 µM (active).

Regarding `CCOC(=O)c1ccc2[nH]c3c(c2c1)CCCC3NC=O` (stereo not drawn), the Potency was 16.5 µM (active). The result for `O=C(Cc1ccccc1F)Nc1ccc2c(c1)CCC2` reads 3.29 µM (active); that for `O=C(Cc1ccccc1F)Nc1ccc(SC(F)F)cc1`, 2.07 µM (active). In the case of `O=C(Cc1ccc2c(c1)CCCC2)Nc1ccc2ccccc2c1` it was 13.1 µM (active); in that of `COc1ccc2c(c1OC)C(=O)OC2Nc1nc(-c2cc3cc(Br)ccc3oc2=O)cs1` (stereo not drawn), 5.85 µM (active).

Take `Cc1cc(C(=O)CSc2ncccn2)c(C)n1-c1cccc(F)c1`: the Potency is 0.736 µM (active). The result for `COc1cc(O)c2c(=O)c3c(OC)c(O)ccc3oc2c1` reads 13.1 µM (active); that for `CCn1c(=N)n(CC(=O)c2ccc(Cl)c(Cl)c2)c2ccccc21`, 6.56 µM (active); that for `COc1ccc(C(=O)Cn2c(=N)n(C)c3ccccc32)cc1`, 0.736 µM (active). The result for `CCOc1cc(C2NN=C(c3ccc(C)cc3)S2)ccc1O` (stereo not drawn) reads 4.65 µM (active); that for `COc1ccc(C2NN=C(c3ccc(C)cc3)S2)cc1` (stereo not drawn), 1.17 µM (active); that for `Cc1ccc(N/N=C(\C#N)C(=N)N2CCCCC2)cc1`, 0.521 µM (active).

For `CCN(CC)C(=N)/C(C#N)=N/Nc1ccc(C)cc1`, the Potency was 3.29 µM (active).

As for `N#C/C(=N\Nc1ccc(Br)cc1)C(=N)N1CCOCC1`, the Potency is 7.36 µM (active). In the case of `N#C/C(=N\Nc1ccc(Cl)cc1)C(=N)N1CCCCCC1` it was 0.585 µM (active); in that of `Cc1ccc(N/N=C(\C#N)C(=N)N2CCOCC2)cc1`, 10.4 µM (active). Turning to `COc1ccc(N/N=C(\C#N)C(=N)N2CCCCC2)cc1`, the Potency is 4.65 µM (active). In the case of `N#C/C(=N\Nc1ccccc1F)C(=N)N1CCCCC1` it was 1.65 µM (active); in that of `N#C/C(=N\Nc1ccccc1)C(=N)N1CCCCCC1`, 2.07 µM (active). For the molecule `CCN=c1scc(-c2ccco2)n1/N=C/c1ccc(O)cc1`, the Potency was 4.14 µM (active). In the case of `c1ccc(OCc2nc(-c3cccs3)no2)cc1` it was 13.1 µM (active).

For the molecule `O=[N+]([O-])c1ccccc1OCc1nc(-c2cccs2)no1`, the Potency was 2.61 µM (active). The result for `Fc1ccc(OCc2nc(-c3cccs3)no2)cc1` reads 6.56 µM (active).

In the case of `Cc1ccc2oc(-c3ccccc3)nc2c1`, the Potency is 6.56 µM (active).

In the case of `COc1ccc(-c2nc3cc([N+](=O)[O-])ccc3o2)cc1`, the Potency is 0.293 µM (active).

As for `COc1cc(OC)cc(-c2nc3cc(C)ccc3o2)c1`, the Potency was 1.65 µM (active).

As for `O=C(Nc1ccccc1Cl)c1ccc(-c2ccccn2)s1`, the Potency was 0.826 µM (active). In the case of `Cc1ccc(C(=O)CCC2CCCCC2=O)cc1` (stereo not drawn) it was 14.7 µM (active).

`O=C(O)c1ccc(N=NNc2cccc([N+](=O)[O-])c2)cc1`: the Potency was 5.85 µM (active). In the case of `CCOC(=O)/C(N=Nc1ccc2c(c1)OCO2)=C(\C)O` it was 4.65 µM (active); in that of `CC(=O)/C(N=Nc1ccc2c(c1)OCO2)=C(\C)O`, 6.56 µM (active). The result for `C/C(=N\NC(=O)COc1ccccc1[N+](=O)[O-])c1cccs1` reads 5.21 µM (active).

Turning to `COC(=O)c1ccc(COc2ccc(C)cc2[N+](=O)[O-])o1`, the Potency is 13.1 µM (active). In the case of `Nc1c(-c2cccc(Cl)c2)cnc2c(-c3ccccc3)cnn12`, the Potency was 1.65 µM (active). On to `O=C(Nc1ccc(F)cc1F)c1ccc2ncsc2c1`, for which the Potency was 13.1 µM (active). With `CC(C)(C)OC(=O)N/N=C\C=C\c1ccc2c(c1)OCO2`, the Potency is 3.69 µM (active). In the case of `COC(=O)c1sccc1N/N=C/c1ccc(OC)c(OC)c1OC` it was 6.56 µM (active). `Cc1ccccc1OCc1nc2ccccc2c(=O)n1/N=C/c1ccco1`: the Potency is 10.4 µM (active).

As to `CCOC(=O)C1=C(CSc2nc(-c3ccccc3)ccc2C#N)OC(N)=C(C#N)C1c1ccc(OC)cc1` (stereo not drawn), the Potency is 11.7 µM (active). For `Nc1c(-c2ccccc2)cnc2c(-c3ccccc3)cnn12`, the Potency was 0.0927 µM (active). The result for `Nc1c(-c2ccc(Cl)cc2)cnn1-c1ccccc1` reads 1.65 µM (active). For `CC(=O)c1cccc(OCc2cc(C(=O)N3C[C@H]4CC[C@H]3C4)no2)c1`, the Potency is 5.21 µM (active). With `CC(=O)c1ccc(N/C=C\C(=O)c2ccc(C)cc2)cc1`, the Potency is 1.31 µM (active). Take `Cc1ccsc1C(=O)NNC(=O)C1CCCCC1C(=O)O` (stereo not drawn): the Potency was 1.85 µM (active). In the case of `COc1cc(Cl)ccc1OCc1cc(C(=O)N2C[C@H]3CC[C@H]2C3)no1` it was 5.21 µM (active). In the case of `O=C(Nc1ncc(Cc2cccc(Cl)c2)s1)C1CCCO1` (stereo not drawn) it was 7.36 µM (active). As to `O=C1c2ccccc2C(=O)c2cc(NC(=O)C3CC3)ccc21`, the Potency was 0.736 µM (active). In the case of `CSc1ccc(/C=N/Nc2cccc(C(=O)O)c2)cc1` it was 0.147 µM (active); in that of `COc1ccc(NC(=S)Nc2cc(C)[nH]n2)cc1Cl`, 18.5 µM (active); in that of `Cc1cc(C(=O)CSc2ccc3c(c2)OCCO3)c(C)n1C1CC1`, 7.36 µM (active).

On to `O=c1c2cn[nH]c2[nH]c(=S)n1-c1ccccc1F`, for which the Potency was 0.927 µM (active). In the case of `Nc1c(-c2ccc(Cl)cc2)cnc2c(-c3ccccc3)cnn12` it was 0.414 µM (active); in that of `c1ccc(-c2cc3nccc(-c4ccccn4)n3n2)cc1`, 3.69 µM (active).

Consider `Nc1c(-c2cccs2)cnc2c(-c3ccc(F)cc3)cnn12`, for which the Potency was 0.329 µM (active). With `COCCNC(=O)c1ccc2c(c1)ncn2-c1ccc(F)c(F)c1`, the Potency was 16.5 µM (active).

With `CC(=O)Nc1cccc(NC(=O)c2ccc(COc3ccccc3)cc2)c1`, the Potency is 1.47 µM (active).

Regarding `O=C(OCCOc1ccccc1)c1n[nH]c2ccccc12`, the Potency was 1.47 µM (active). Take `Nc1c(-c2ccc(Cl)cc2)nnn1-c1ccccc1`: the Potency was 2.33 µM (active). In the case of `Nc1c(-c2ccccc2)cnc2cc(-c3ccccc3)nn12` it was 0.414 µM (active).

Turning to `Nc1c(-c2ccc(Cl)cc2)cnc2c(-c3ccc(F)cc3)cnn12`, the Potency was 0.585 µM (active).

`Cc1cccc(-n2nnc(-c3nc(-c4cccs4)no3)c2N)c1`: the Potency is 0.329 µM (active). For `Cc1ccn(-c2cccc(-n3ccc(C)n3)n2)n1`, the Potency was 2.61 µM (active).

With `O=C(/C=C/Nc1ccccc1O)c1ccco1`, the Potency was 18.5 µM (active). In the case of `Cc1cc(Cl)c2oc(C(=O)N(C)Cc3ccon3)c(C)c2c1` it was 4.65 µM (active); in that of `Cc1cc(N/N=C/c2ccncc2)nc2ccccc12`, 5.85 µM (active). The result for `O=C(/C=C/Nc1ccc(F)c(F)c1)c1ccc(Br)cc1` reads 1.85 µM (active); that for `O=C(NCCC1=CCCCC1)c1cnc2n(c1=O)CCS2`, 6.56 µM (active); that for `CCN1CCN(c2ncnc3c2cnn3-c2ccc(C)c(C)c2)CC1`, 1.65 µM (active).

For `COc1ccc(C2Nc3ccccc3C(=O)N2c2ccc(C)cc2)cc1Cn1nnc2ccccc21` (stereo not drawn), the Potency is 6.56 µM (active). As to `NS(=O)(=O)c1ccc2nc(NC(=O)Nc3ccccc3F)sc2c1`, the Potency is 0.329 µM (active).

`COc1cccc(/C=N/Nc2nc3ccccc3[nH]2)c1OC`: the Potency was 2.93 µM (active). As to `Cc1ccc(-c2nc3ccccc3s2)cc1NC(=S)NC(=O)c1cccc2ccccc12`, the Potency was 4.65 µM (active). Regarding `Fc1cccc(/C=N/NC(=S)Nc2ccccc2Cl)c1`, the Potency was 4.65 µM (active). The result for `CCCOc1cccc(C(=O)Nc2ccc(Br)cc2F)c1` reads 1.85 µM (active); that for `NC(=O)Nc1ccccc1C(=O)NCCc1ccccc1`, 5.85 µM (active); that for `O=C(Nc1ccccc1F)c1ccc2ncsc2c1`, 9.27 µM (active). For `O=C(c1cc(-c2cccc(Cl)c2)on1)N1CCCC1`, the Potency was 3.69 µM (active). For the molecule `O=C(OCC(=O)N1CCOCC1)c1ccccc1Cc1ccccc1`, the Potency is 2.93 µM (active).

On to `CN(C)CCNC(=O)c1cc2sc3ccccc3c2s1`, for which the Potency was 16.5 µM (active). The result for `Cc1ccc(-n2c(C)c(C)c3c(NCCO)ncnc32)cc1` reads 13.1 µM (active); that for `O=C(N/N=C/C(Cl)=C/c1ccccc1)c1ccccc1F`, 8.26 µM (active); that for `O=C(c1ccccc1)c1c(O)nc(-c2ccccc2)n(-c2ccccc2)c1=O`, 13.1 µM (active). The result for `COc1ccc(NC(=O)CSc2nnc(NC(=O)Nc3ccc(OC)cc3)s2)cc1` reads 0.826 µM (active); that for `COc1ccccc1NC(=O)c1ccc2[nH]c(C)c(C)c2c1`, 5.21 µM (active); that for `O=C(Nc1ccc(CN2CCCCC2)cc1)Nc1ccccc1Cl`, 16.5 µM (active). Take `COc1ccc(-c2cnc3c(-c4ccc(F)cc4)cnn3c2N)cc1`: the Potency was 0.521 µM (active). As for `CC1CC1c1ccc(/C=C(\C#N)C(=O)Nc2ccccc2Cl)o1` (stereo not drawn), the Potency was 14.7 µM (active). In the case of `N/C(Cc1cccc2ccccc12)=N\OC(=O)Cc1cccs1` it was 11.7 µM (active). For the molecule `C/C(=N\NC(=O)COc1ccccc1)c1cccs1`, the Potency was 14.7 µM (active). On to `CC(C)N1CCC(=NNC(=O)c2cccs2)CC1`, for which the Potency is 6.56 µM (active).

`N#Cc1c(NC(=O)C2CC2)sc2c1CCCCC2`: the Potency is 8.26 µM (active). Take `O=C(NC1CCCCC1)C(=O)c1c[nH]c2ccccc12`: the Potency was 4.14 µM (active). In the case of `O=C(NCC1CCCO1)C(=O)c1c[nH]c2ccccc12` (stereo not drawn) it was 18.5 µM (active).

For the origin of these results see PubChem BioAssay AID2289 (National Center for Advancing Translational Sciences (NCATS), 2010).
